An excerpt weighted towards active compounds, which were near 32% of everything screened.
CYP2C19 activ: human CYP2C19 activators, primary screen, biochemical, luminescence; activation factor at 5 µM; 96,000 tested, under 10 active; recombinant CYP2C19, luciferin-H EGE luminescence; stronger effect = higher value; 0 = fully inhibited enzyme, 1 = untreated enzyme; AID 1025, 2008; Cytochrome P450 2C19 (Homo sapiens), P33261;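 active means activation factor of at least 2 at 5 µM in the primary screen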;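 further: 0 = wells with 2.5 mM tranylcypromine and 1 = vehicle-only wells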
Target sequence (P33261 whole entry, looked up): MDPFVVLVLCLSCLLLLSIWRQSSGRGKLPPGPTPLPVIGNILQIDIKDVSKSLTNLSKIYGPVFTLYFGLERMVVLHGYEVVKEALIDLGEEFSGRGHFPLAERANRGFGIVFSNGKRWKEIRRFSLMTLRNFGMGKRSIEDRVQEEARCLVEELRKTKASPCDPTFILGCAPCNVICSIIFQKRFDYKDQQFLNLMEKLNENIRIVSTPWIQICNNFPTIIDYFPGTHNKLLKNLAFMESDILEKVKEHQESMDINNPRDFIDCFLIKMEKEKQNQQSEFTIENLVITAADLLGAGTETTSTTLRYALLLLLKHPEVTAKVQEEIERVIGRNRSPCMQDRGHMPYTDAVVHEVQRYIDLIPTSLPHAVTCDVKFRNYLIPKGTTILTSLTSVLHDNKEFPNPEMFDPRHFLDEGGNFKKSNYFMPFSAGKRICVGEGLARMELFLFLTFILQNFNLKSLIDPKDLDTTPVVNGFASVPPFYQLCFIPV
CYP2C9 inh: blockers of cytochrome P450 2C9 activity – biochemical, luminescence, ADME assay, primary screen; AID 777, 2007; P11712; 96,000 compounds, 20% hits; inhibition, % at 5 µM; CYP2C9 Supersomes, luciferin-H conversion;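 active means blocking of liver enzyme CYP2C9 beyond about 50% at 5 µM, limit read from the data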
CYP2C19 inh: blockers of cytochrome P450 2C19 activity – biochemical, luminescence, ADME assay, primary screen | 96,000 compounds, 21% hits | P33261 | inhibition, % at 5 µM | CYP2C19 Supersomes, luciferin-H EGE luminescence, 30 min;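 active means CYP2C19 inhibition above a set limit at 5 µM in the primary screen, cut at about 50% in these data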;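 further: plate controls were negative control wells for no effect and 2.5 mM tranylcypromine positive control for full effect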
PostGolgi ctrl: growth inhibition of yeast control strain, primary screen, counter-screen for post-Golgi transport modulator project; inhibition, % at 10 µM; 98,000 compounds, 5% hits; efflux-deficient yeast background strain, growth absorbance A615, 16 h; AID 738, 2007
CYP2C9 activ: human CYP2C9 activators, primary screen, biochemical, luminescence; Cytochrome P450 2C9 (Homo sapiens), P11712; recombinant CYP2C9, luciferin-H conversion; stronger effect = higher value; factor 1 = untreated enzyme, 0 = blocked; activation factor at 5 µM; 96,000 compounds, 1.4% hits;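 active means activation factor of 2 or more for CYP2C9 at a 5 µM dose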;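 further: 0 = sulfaphenazole-blocked wells and 1 = vehicle-only wells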
PostGolgi yeast: phenotypic screen on post-Golgi transport, primary screen; post-Golgi transport phenotypic cell assay; inhibition, % at 10 µM; 98,000 compounds, 0.9% hits; AID 739, 2007;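 further: yeast cells grown in 1536-well plates; yeast grown about 18 h at 30C before absorbance read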
Numbers without * were called inactive; . = not tested or not shown. Unless noted, no stated cut-off is given here; in the data, active means inhibition above about 30%; inactive means the rest.

SMILES | CYP2C19 activ | CYP2C9 inh | CYP2C19 inh | PostGolgi ctrl | CYP2C9 activ | PostGolgi yeast
COCCn1nnnc1C(c1ccc(C(F)(F)F)cc1)N1CCOCC1 (stereo not given) | 0.7 | 12.6 | 26.6 | 4.7 | 0.9 | 2.6
Cc1ccc(O)c(N=CC2=C(O)c3ccccc3C2=O)c1 | 0.5 | 78.6* | 49.9 | 31.6* | 0.2 | 1.4
Cc1nc2c(cc(Oc3ccc(S(=O)(=O)N4CCOCC4)cn3)c3ccsc32)s1 | 0.2 | 90.0* | 84.2* | 14.3 | 0.1 | -3.4
CCC(=NCc1ccccc1)C1=C(O)C(C(=O)OC)C(C)(C)CC1=O (stereo not given) | 0 | 86.3* | 97.1* | 11.2 | 0.1 | 15.4
CCOc1ccccc1C1C(C#N)=C(N)Oc2n[nH]c(CC)c21 (stereo not given) | 0.6 | 32.6 | 40.9 | 12.3 | 0.7 | -3.2
Cc1ccc(C(=O)Nc2ncnc3sc4c(c23)CCCCC4)cc1 | 0.6 | 21.2 | 36.2 | 5.8 | 0.8 | 5.2
CN(Cc1ccccc1)S(=O)(=O)c1ccc2c(c1)n(C)c(=O)n2C | 0.3 | 4.5 | 65.1* | 12.6 | 1 | 0.6
CC1=C(C#N)C(Nc2cccc(C)n2)(C(F)(F)F)C(=O)N1 (stereo not given) | 0.2 | -7.2 | 75.3* | 6.4 | 1.1 | 6.0
Cc1ccccc1OCCCC(=O)Nc1ccc(Br)cc1 | 0.9 | 0.3 | 14.0 | 10.0 | 1 | -2.2
Cc1ccc(CCNS(=O)(=O)c2cnc[nH]2)cc1 | 0.3 | 98.0* | 73.3* | 4.9 | 0 | 1.0
COc1ccc(CCN(Cc2nc3ccccc3c(=O)[nH]2)C(=O)c2ccco2)cc1 | 0.6 | 57.3* | 43.9 | 10.6 | 0.4 | -2.7
O=C1C(Cc2ccc(O)cc2)NC(=S)N1c1ccccc1 (stereo not given) | 0.4 | 38.4 | 56.9* | 3.7 | 0.6 | -0.2
CNS(=O)(=O)c1cccc(C(=O)OC2CCCCC2=O)c1 (stereo not given) | 0.7 | -12.4 | 29.3 | 13.8 | 1.1 | 1.3
CCCc1[nH]nc2c1C(c1cc(OC)ccc1F)C(C#N)=C(N)O2 (stereo not given) | 0.2 | 88.5* | 81.0* | -5.0 | 0.1 | 16.9
CCN(CC)CCNC(=O)c1ccc(Cl)c(S(=O)(=O)N2CCCCCC2)c1 | 1 | 72.5* | -3.1 | 6.5 | 0.3 | 15.9
CCCCS(=O)(=O)Nc1ccc(Cc2ccncc2)cc1 | 0 | 100.0* | 100.0* | 6.1 | 0 | 2.7
O=C1CCCc2c1cc(C(=O)NCCCN1CCOCC1)c(=O)n2-c1ccc(Cl)cc1 | 0.9 | 3.6 | 7.5 | 6.1 | 1 | 0.8
CC(=C\C(=O)O)/C(=C/c1ccccc1)C(=O)O | 1 | -27.6 | 3.9 | 2.2 | 1.3 | -0.2
Cc1nnc(SCC(=O)N(Cc2ccccc2)C(C)C)n1-c1ccccc1 | 0.9 | 36.1 | 8.8 | 17.9 | 0.6 | -2.5
Cc1cc2nc(SCC(=O)N(C)C)c3c(c2cc1C)CCCC3 | 1 | 17.9 | 2.4 | 30.9* | 0.8 | 0.3
Cn1c(=O)c2c(nc(OCC3COC(C)(C)O3)n2Cc2ccccc2F)n(C)c1=O (stereo not given) | 0.9 | 25.9 | 8.9 | 3.8 | 0.7 | -0.2
COc1ccc2c(C)cc(SCc3c(C)noc3C)nc2c1 | 0.5 | 57.0* | 50.5* | 32.1* | 0.4 | -12.9
COc1ccc2c(c1OC)CN(C)CCc1cc3c(cc1C(O)C2)OCO3 (stereo not given) | 0.2 | -22.7 | 79.5* | 10.0 | 1.2 | 4.8
CC(=O)c1cccc(NC(=O)C2CC(=O)N(Cc3ccccc3)C2)c1 (stereo not given) | 0.7 | 25.4 | 33.8 | 13.2 | 0.7 | -3.4
CN1CCc2c(sc3c2C(=O)NC(c2cn(Cc4ccccc4)c4ccccc24)N3)C1 (stereo not given) | 0.3 | 79.4* | 68.9* | 12.8 | 0.2 | 5.4
SMILES | CYP2C19 activ | CYP2C9 inh | CYP2C19 inh | PostGolgi ctrl | CYP2C9 activ | PostGolgi yeast
CCOC(=O)c1c(C)n(-c2ccc(OC)cc2)c2c(C/C(C)=N/O)c(Br)c(OC)c(O)c12 | 0.9 | 7.6 | 8.7 | -2.8 | 0.9 | -1.4
COC(=O)c1c(NC(=O)CSc2nnc(CNc3ccc(Cl)cc3)o2)sc(C)c1C | 0.9 | 45.6 | 12.6 | 26.1 | 0.5 | -5.0
Cc1cc(C(F)(F)F)nc(NCc2cccnc2)n1 | . | . | . | 13.8 | . | 2.2
COc1ccccc1NC(=O)Cc1noc(CSc2cccc[n+]2[O-])n1 | 1 | -12.9 | -3.1 | 17.5 | 1.1 | -5.9
CC(C)n1c(N2CCN(C(=O)NCc3ccccc3)CC2)nc2ccccc21 | 0.8 | -6.6 | 18.4 | -7.7 | 1.1 | 8.8
CCOC(=O)C1CCN(S(=O)(=O)c2cccc(-c3csc(C)n3)c2)CC1 | 0.6 | 45.5 | 40.1 | 8.6 | 0.5 | -4.7
O=C(COc1ccccc1Cl)N1CCN(c2ccc([N+](=O)[O-])c(N3CCOCC3)c2)CC1 | 0.7 | 85.3* | 31.6 | 13.9 | 0.1 | -9.4
Cc1ccc(OCC(O)CN2C(=O)NC(C)(C)C2=O)cc1C (stereo not given) | 0.2 | 29.1 | 84.0* | 10.3 | 0.7 | 0.7
CC(C)OCCCNC(=O)C(=O)NCCCOC(C)C | 1.1 | -11.7 | -8.7 | -5.7 | 1.1 | -1.4
CSCCC1NC2(C(=O)Nc3c(C)cc(Cl)cc32)[C@@H]2C(=O)N(C3CCCC3)C(=O)[C@H]12 (stereo not given in full) | 0.5 | 60.0* | 49.8 | 1.9 | 0.4 | -10.9
COc1ccc(CNc2cc(C)ccc2C)c(OC)c1OC | 0.6 | 5.6 | 38.2 | 4.3 | 0.9 | 20.2
Cc1cc2nc(C(F)(F)F)[nH]c(=O)n2n1 | 1 | -9.9 | -4.3 | 7.9 | 1.1 | 4.3
Cc1onc(-c2ccccc2Cl)c1C(=O)N1CCN(c2nc3ccccc3s2)CC1 | 0 | 91.6* | 96.3* | 18.8 | 0.1 | -2.1
CS(=O)(=O)N(Cc1ccc(F)cc1)Cc1nc2ccccc2c(=O)[nH]1 | 0.7 | 5.4 | 30.9 | 12.6 | 0.9 | -3.5
Cc1ccnc(NC(=O)CN(C)S(=O)(=O)c2cccc3nsnc23)c1 | 0.8 | 76.9* | 20.9 | 15.0 | 0.2 | -2.8
Cc1ccc(N2C(N)=C(C#N)C(c3ccsc3)C3=C2CC(C)(C)CC3=O)cc1 (stereo not given) | 0.6 | 83.2* | 42.8 | 9.0 | 0.2 | -1.7
COc1ccc(C2c3c(-c4ccccc4O)n[nH]c3C(=O)N2CCc2ccc(OC)c(OC)c2)cc1 (stereo not given) | 0.1 | 96.1* | 85.6* | 6.9 | 0 | 12.5
COc1ccccc1-c1cc(C(F)(F)F)nc(S(C)(=O)=O)n1 | 1.1 | -9.4 | -10.8 | 86.0* | 1.1 | 46.2*
O/N=C/c1cc(Cl)ccc1OCc1ccccc1Cl | 0.8 | 60.8* | 20.6 | 29.8 | 0.4 | 7.3
